Measured values published in PubChem BioAssay AID449762 (Southern Research Specialized Biocontainment Screening …, 2010).
The whole screen tested about 330,000 compounds, of which about 1,900 (0.58%) were called active. Not shown: some 4% with an inconclusive outcome. These entries were drawn from the full list. Results with a measured potency or affinity are listed apart. A number with no mark means an inactive call. No stated cut-off is given here; in the data, inconclusive means inhibition above about 70% without an active follow-up result; inactive means below that.

Assay: M. tuberculosis growth inhibition, HTS (AID 449762);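 further: bacterial growth assessed after seven days of incubation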
Conditions: M. tuberculosis H37Rv growth inhibition, 7H9 media; at 25 µM; hits give high values

First: CCCCCC(=O)Nc1cccc(C2=NOC3(C2)C[C@@H](C(N)=O)N(C(=O)c2ccc(Cl)cc2)C3)c1 (stereo not given in full)
Second: CN(CCOc1ccc(Cl)cc1)C(=O)C1CCN(C(=O)c2ccc(F)cc2)CC1
The inhibition of the first is lower: -9.42% for the first, -0.37% for the second.

Going from CCOc1ccc2nc(NC(=O)C3CCCN(S(=O)(=O)c4cccs4)C3)sc2c1 (stereo not given) to COc1ccc2nc(NC(=O)C3CCN(S(=O)(=O)c4cccs4)CC3)sc2c1, the inhibition falls from 58.9% to -5.35%.

First: O=C(NCC1CCCN1S(=O)(=O)c1cccs1)C(=O)Nc1cccc(F)c1 (stereo not given)
Second: CC(=O)NCCC(=O)Nc1cccc(S(=O)(=O)N(C)c2ccccc2)c1
The inhibition of the first is lower: -3.47% for the first, -0.05% for the second.

Compared with CC(C)Cc1nc(SCC(=O)N2CCCC2)c2c(=O)n(C)c(=O)n(C)c2n1, CCCn1c(SCC(=O)Nc2ccccc2N2CCOCC2)nc2c1c(=O)n(C)c(=O)n2C is lower in inhibition: 5.69% for the first, -9.47% for the second.

Going from CC(=O)NCc1cc(-c2ccc(Cl)cc2)no1 to O=S(=O)(NCc1cc(-c2ccc(Cl)cc2)no1)c1ccc(Cl)cc1, the inhibition rises from -6.41% to -3.48%.

Going from COc1ccc(C2CC(C)=NN2C=O)cc1OC (stereo not given) to COc1ccc(/C=N/OCC(=O)Nc2cc(C)on2)cc1OC, the inhibition rises from -23.4% to -6.14%.

Compared with C=CCC1(CC=C)CCCN1C(=O)c1cc(COc2ccc(F)c(F)c2)on1, O=C(c1cc(COc2ccc(-n3cncn3)cc2)on1)N1CCCC1 is lower in inhibition: 11.7% for the first, 2.05% for the second.

First: COc1ccccc1C1=NOC(C)(c2nnc(Cc3ccccc3)o2)C1 (stereo not given)
Second: COc1cc(/C=N/OCC(=O)Nc2cc(C)on2)ccc1OCc1ccccc1
The inhibition of the first is higher: -2.16% for the first, -2.24% for the second.

First: Cc1ccc2oc(=O)c3cnn(CC(=O)N(CCN(C)C)Cc4ccco4)c3c2c1
Second: CCC(NC(=O)c1cc(COc2cncc(Cl)c2)on1)c1ccc(C)cc1 (stereo not given)
The inhibition of the first is lower: -9.56% for the first, 27.5% for the second.

First: Cn1c(SCC(=O)NCC2CCCO2)ncc(C(=O)Nc2ccccc2)c1=O (stereo not given)
Second: Cn1c(SCC(=O)NCC2CCCO2)ncc(C(=O)Nc2ccc(F)cc2)c1=O (stereo not given)
The inhibition of the first is lower: 54.1% for the first, 67.5% for the second.

Compared with COC(=O)c1ccc2c(=O)[nH]c(CSc3nc(-c4ccc(F)cc4)cs3)nc2c1, COC(=O)c1ccc2c(=O)[nH]c(CCl)nc2c1 is higher in inhibition: -1.24% for the first, 37.7% for the second.

Going from COc1cc(-c2nc3c[n+](CC(=O)c4ccccc4)ccc3n2C)cc(OC)c1OC to COc1cc(OC)c(-c2nc3c[n+](CC(=O)c4ccccc4)ccc3n2C)cc1OC, the inhibition falls from 3.76% to -1.07%.

Compared with Cc1ccc(-c2nc3ncccn3c2Nc2ccc3c(c2)OCCO3)o1, Cc1ccc(-c2nc3ncccn3c2Nc2ccc3c(c2)OCO3)o1 is lower in inhibition: 3.72% for the first, 3.61% for the second.

Compared with CCOc1ccc(NS(=O)(=O)c2cc(C(=O)N3CCCC3)ccc2Cl)cc1, Cc1ccc(NC(=O)c2ccc(OCC3CCCO3)cc2)nc1 (stereo not given) is higher in inhibition: 5.65% for the first, 16.9% for the second.

First: Oc1ccc(C[C@H]2CNCCN2CC2CCCCC2)cc1
Second: Oc1ccc(C[C@@H]2CNCCN2CC2CCCCC2)cc1
The inhibition of the first is higher: 7.27% for the first, -3.4% for the second.

Going from CCOC(=O)c1cc(-c2ccc3c(c2)OCCO3)n[nH]1 to CCOC(=O)c1c(C)[nH]c(N=Nc2cccc(C)c2)c1C, the inhibition rises from -1.75% to 15.8%.

Compared with OCCN(CCCn1c(-c2ccncc2)nc2ccccc21)c1nc(CN2CCCCC2)cs1, CCN1CCN(Cc2ccc(NC(=O)c3cc(NC(=O)c4ccc5n[nH]nc5c4)cc(OC)c3)cc2C(F)(F)F)CC1 is higher in inhibition: -3.74% for the first, 12.9% for the second.

Compared with CC(C)(C)c1ccc(C(=O)NNc2cc(N3CCOCC3)nc(N3CCOCC3)n2)cc1, O=C(NNc1cc(N2CCOCC2)nc(N2CCOCC2)n1)c1ccc(Cl)c(Cl)c1 is lower in inhibition: 1.03% for the first, -10.6% for the second.

Compared with O=C(CSc1nc2cc(Cl)ccc2o1)N1CCOCC1, CCN1CCN(Cc2ccc(NC(=O)c3cc(NC(=O)c4ccno4)cc(OC)c3)cc2C(F)(F)F)CC1 is higher in inhibition: 0.49% for the first, 66.3% for the second.

Going from Cc1ccccc1OCC(=O)N/N=C/c1ccccn1 to CCC(NC(=O)c1cc(COc2cncc(Cl)c2)on1)c1ccncc1 (stereo not given), the inhibition rises from -4.77% to 4.32%.

Compared with O=C(NC1(C(F)(F)F)NC(=O)N(C2CCCCC2)C1=O)C1CC1 (stereo not given), COc1ccc(N2C(=O)/C(=C/c3cc(C)n(-c4ccc(C)cn4)c3C)C(=O)NC2=S)c(OC)c1 is higher in inhibition: -5.69% for the first, 3.48% for the second.

First: CCOC(=O)c1c(C)[nH]c(N=Nc2cc(C(=O)O)cc(C(=O)O)c2)c1C
Second: CSCC(=O)Nc1cc(C)on1
The inhibition of the first is lower: -2.43% for the first, 7.76% for the second.

In the case of Cc1cc(NC(=O)C(Cl)(Cl)Cl)no1, the inhibition is reported as -0.63%.
